Experimental data from PubChem BioAssay.
A number with no mark means an inactive call. Unless noted, the rule behind the calls is not given here.

Target: Homeobox protein Hox-A13 (Mus musculus) (UniProt Q62424)
Test: disruptors of Hoxa13 oligonucleotide interaction – biochemical, fluorescence polarization, labeled oligonucleotide, primary screen (AID 1185)
Conditions: Hoxa13:DNA binding, 15 min, higher = more signal, called active from +8 up or from −8 down

Sequence of Homeobox protein Hox-A13 (Mus musculus) (Q62424 whole entry, looked up): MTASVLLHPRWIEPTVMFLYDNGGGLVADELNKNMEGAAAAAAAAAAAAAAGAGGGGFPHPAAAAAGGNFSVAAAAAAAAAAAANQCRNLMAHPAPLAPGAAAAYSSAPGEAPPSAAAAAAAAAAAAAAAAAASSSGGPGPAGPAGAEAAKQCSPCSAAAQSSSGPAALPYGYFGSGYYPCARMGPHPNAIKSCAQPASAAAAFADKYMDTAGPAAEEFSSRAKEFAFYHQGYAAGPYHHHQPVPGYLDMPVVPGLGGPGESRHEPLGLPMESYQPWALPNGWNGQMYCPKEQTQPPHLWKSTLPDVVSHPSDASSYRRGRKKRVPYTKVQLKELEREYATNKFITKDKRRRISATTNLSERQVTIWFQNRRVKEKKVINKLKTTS

Compound | z-score
COC(=O)[C@@]1(Cc2ccccc2)[C@H]2c3cc(C(=O)N4CCCC4)n(Cc4ccc(C)o4)c3C[C@H]2CN1C(=O)c1ccccc1 | -4.62
CC(C)CNC(=O)[C@@H]1c2ccccc2C(=O)N(Cc2cc(C(F)(F)F)cc(C(F)(F)F)c2)[C@H]1c1ccc(CO)cc1 | -1.46
COC(=O)[C@@]1(Cc2ccc(OC)cc2)[C@H]2c3cc(C(=O)N(C)C)n(Cc4c(OC)[nH]cc(C)c4=O)c3C[C@H]2CN1C(=O)c1ccccc1 | -5.46
O=C1O[C@@H](c2ccccc2)[C@@H](c2ccccc2)N2[C@@H](c3ccc(OCCO)cc3)[C@]3(C(=O)Nc4ccc(C#CC5=CCCCC5)cc43)[C@@H](C(=O)O)[C@H]12 | -3.99
C=C[C@@H](COC(C)=O)N(Cc1ccccc1[N+](=O)[O-])S(=O)(=O)c1ccc(Br)cc1 | -2.89
COC(=O)[C@@]1(Cc2ccc(OC)cc2)[C@H]2c3cc(C(=O)N4CCCC4)n(CCc4c[nH]c5cc(F)ccc45)c3C[C@H]2CN1C(=O)c1ccccc1 | 0.828
COC(=O)c1ccc(C(O)C2C=CC3C(=O)N(c4ccccc4)C(=O)C3N2Nc2ccc(C#N)cc2)o1 (stereo not given) | -3.24
COc1c(C)cc(-c2cc3c(c(-c4ccc(Oc5ccccc5)cc4)n2)[Si](C(C)C)(C(C)C)OC3)cc1C | -0.746
COC(=O)[C@@]1(Cc2ccc(F)cc2)[C@H]2c3cc(C(=O)N(C)C)n(CCc4ccccn4)c3C[C@H]2CN1C(=O)c1ccccc1 | -2.89
COCC(=C=CC[C@H](O)c1ccc(OCCO)cc1)C[C@H](O)c1cc(Cl)cc(Cl)c1O | -4.13
CC(C)(C)OC(=O)CC[C@]1(C(=O)N2CCCCC2)N=C(c2ccc(OCCCO)cc2)O[C@H]1c1ccccc1N=[N+]=[N-] | -2.92
CC(C)C(O)C1C=CC2C(=O)N(c3ccccc3)C(=O)C2N1Nc1ccc(C#N)cc1 (stereo not given) | -2.61

System: not listed separately
Test: blockers of DNA damage checkpoint Chk1 activation – imaging, HeLa, hydroxyurea, phospho-Chk1 antibody, percent positive cells, primary screen (AID 1186)
Conditions: hydroxyurea-induced phospho-Chk1 immunofluorescence imaging, higher = more signal

Compound | z-score
C=C[C@H](COC(C)=O)N(Cc1ccc(OC(C)=O)c(OC)c1)S(=O)(=O)c1ccc(Br)cc1 | -0.245
CCCC[C@H]1OB(O)C[C@H]2C1=C(C)C[C@H]1C(=O)N(Cc3ccccc3)C(=O)[C@H]12 | -0.128
C=C[C@@H](COC(C)=O)N(Cc1ccc([N+](=O)[O-])cc1)S(=O)(=O)c1ccc(Br)cc1 | -0.617
Cc1ccc(S[C@]2(C(=O)NCC(C)C)CC(=O)N(Cc3ccccc3Cl)[C@@H]2c2ccc(CO)cc2)cc1 | 0.259
COCCOC(=O)N1C(=O)[C@@]2(c3cc(C#CCCO)ccc31)[C@H](c1ccccc1OCCO)N1[C@H](c3ccccc3)[C@H](c3ccccc3)OC(=O)[C@H]1[C@@H]2C(=O)N1CCN(c2ncccn2)CC1 | -0.0825
COCCCNC(=O)[C@@]1(c2ccc([N+](=O)[O-])cc2)CC(=O)N(CC23CC4CC(CC(C4)C2)C3)[C@@H]1c1ccc(CO)cc1 | -0.687
Cc1cc(C)c(C(O)C2C=CC3C(=O)N(C)C(=O)C3N2Nc2ccccc2)c(C)c1 (stereo not given) | 0.195
CCCNC(=O)[C@@H]1c2ccccc2C(=O)N(Cc2ccccc2)[C@H]1c1ccc(CO)cc1 | 0.0089
COc1ccc([Si](C)(C)[C@H]2[C@H](CC(=O)N(CCO)Cc3ccccc3)O[C@@]3(C(=O)N(Cc4cccc(N5CCC5=O)c4)c4ccccc43)[C@@H]2C)cc1 | -1.46
COc1ccc([Si](C)(C)[C@@H]2[C@@H](CCn3cc([C@H](O)c4ccccc4)nn3)O[C@]3(C(=O)N(Cc4ccc(N5C(=O)c6cccc7cccc5c67)cc4)c4ccccc43)[C@H]2C)cc1 | -0.506
CCN(CC)c1ccc(N2CC=CC34O[C@@H]5C=CCCOC(=O)C5[C@H]3C(=O)N(CCCCCO)[C@@H]4C2=O)cc1 (stereo not given in full) | 0.234
COCCOC(=O)N1C(=O)[C@@]2(c3cc(C#CCC(C(=O)OC)C(=O)OC)ccc31)[C@H](c1ccccc1OCCO)N1[C@H](c3ccccc3)[C@H](c3ccccc3)OC(=O)[C@H]1[C@@H]2C(N)=O | -0.192
COc1ccc(C(O)C2C=CC3C(=O)N(c4ccccc4)C(=O)C3N2Nc2ccc([N+](=O)[O-])cc2)cc1OCc1ccccc1 (stereo not given) | -0.105
